Pf apPOL inh – Pf-apPOL DNA polymerase inhibition | Recombinant Pf-apPOL, molecular beacon fluorescence, 1.5 h | inhibition, % at 10 µM | actives 0.25% (n = 210,000) | AID 1794808
mHTT-CaM PPI inh – mHTT-calmodulin interaction abrogation | P42858 | AlphaScreen His-mHTT/GST-CaM binding, luminescence | inhibition, % at 15 µM | actives 3.6% (n = 190,000) | AID 1671202;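 further: 0% = both proteins with DMSO and 100% = one protein alone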
An asterisk follows results filed as active; i = inactive; x = no result shown. In the library only some 3.6% were active in any assay of this set; here they are far more common. No stated cut-off is given here; in the data, active means inhibition above about 50%; inactive means the rest.

SMILES | Pf apPOL inh | mHTT-CaM PPI inh
Cn1nc(-c2nc(-c3cccc(F)c3)no2)c2c1CCN(C(=O)c1ccc(Cl)cc1)C2 | -2.2 | 2.5
NC1CCCc2c1[nH]c1ccc([N+](=O)[O-])cc21 (stereo not drawn) | 2.8 | 12.4
O=Cc1ccc(-c2ccccc2[N+](=O)[O-])o1 | -1.4 | 8.0
Cc1cc(C(=O)Nc2ccccc2F)ccc1[N+](=O)[O-] | -4.9 | -1.5
COc1ccccc1Oc1ccc2c(c1)C(=O)N(c1cccc3ncccc13)C2=O | -4.9 | 75.0*
c1ccc(C2=NCCn3cccc32)cc1 | -6.2 | -4.3
CC1=NN(c2ccccc2)C(=O)C1N=Nc1ccc([N+](=O)[O-])cc1 (stereo not drawn) | -3.5 | x
CC1C[N+](C)(CC(O)COc2ccc(C34CC5CC(CC(C5)C3)C4)cc2)CC(C)O1 (stereo not drawn) | -2.1 | 50.6*
Cc1nc2ncccn2c1-c1csc(Nc2ccccc2)n1 | -0.6 | 97.0*
C=CCOc1c(Br)cc(C=C2C(=O)NC(=O)NC2=O)cc1OC | -7.5 | 8.0
CCNC(=O)C1CC(=O)N(CCc2c[nH]c3ccc(Cl)cc23)C1 (stereo not drawn) | -2.4 | 5.4
CC(C)CNC(=O)c1cncc(-c2ccc(F)cc2F)c1 | 36.8 | 1.2
CCCCC(=O)NC(c1ccc(Cl)cc1)c1ccc2cccnc2c1O (stereo not drawn) | 0.8 | 17.0
O=C(Nc1nnc(-c2ccsc2)o1)c1cc(-c2ccccc2)on1 | -228.4 | -4.0
CC(C)NC(=O)N1CCCCCC1c1cccs1 (stereo not drawn) | -3.1 | -7.6
Cc1cccc(-c2nc3n(n2)C(c2ccc(O)cc2)C2=C(CC(C)(C)CC2=O)N3)c1 (stereo not drawn) | -1.6 | 7.2
CCN(CC)S(=O)(=O)c1ccc(C)c(NC(=O)c2ccccc2C(=O)O)c1 | -1.8 | -18.4
Cc1ccc(C)c(Cc2c(C)nc(C)nc2N2CCN(C(=O)C3CCOC3)CC2)c1 (stereo not drawn) | 3.4 | 38.0
Cc1ccc(C2=N/C(=C/c3ccc4c(c3)OCO4)C(=O)O2)cc1[N+](=O)[O-] | -1.8 | 8.0
Cc1noc(C)c1C1CCCN1C(=O)c1cc(-c2ccccc2)no1 (stereo not drawn) | -1.0 | 7.4
O=C1S/C(=C\c2ccccc2F)C(=O)N1CNc1cccc([N+](=O)[O-])c1 | -2.3 | -2.0
CCN1CCCn2nc(C3CCN(C(=O)NCc4cccc(OC)c4)CC3)cc2C1=O | -5.8 | 7.1
Nc1cc(=O)[nH]c(SCCOc2ccc(Cl)cc2)n1 | -9.5 | 100.3*
CC(CC(=O)Nc1nc2c(s1)CCCC2)c1ccccc1 (stereo not drawn) | -1.8 | 6.5
FC(F)(F)c1cccc(-c2nnc(-c3ccc(Oc4cc(Cl)cc(Cl)c4)o3)o2)c1 | 0.2 | x
SMILES | Pf apPOL inh | mHTT-CaM PPI inh
COc1ccc(C(=O)Nc2nnc(C3CC(=O)N(c4ccccc4)C3)o2)cc1 (stereo not drawn) | -2.7 | 7.5
COc1cc(/C=C2\C(=O)ON=C2C)cc(Cl)c1OCc1ccccc1F | -4.7 | 60.0*
CN(C)S(=O)(=O)c1ccc(C(=O)Nc2nnc(-c3ccc4c(c3)OCO4)o2)cc1 | -2.8 | 3.1
Cc1cccc2sc(N(Cc3ccco3)C(=O)COc3ccccc3)nc12 | 1.9 | -5.8
COCc1cc(=O)[nH]c(Nc2nc(C)c3cc(C)cc(C)c3n2)n1 | 6.1 | 1.3
O=C(CCn1ccc(=O)[nH]c1=O)N1CCCC(c2nnc(-c3cccs3)o2)C1 (stereo not drawn) | -3.8 | -18.5
Cc1ccc(-c2csc(Nc3ccc(Cl)cc3)n2)cc1 | -0.1 | 46.8
O=C1S/C(=C\c2ccc(F)cc2)C(=O)N1CNc1cccc(Cl)c1 | -4.2 | 21.0
COc1ccc(C2/C=C\C(c3ccc(OC)cc3)N(Cc3ccc(F)cc3)C(=O)C(=O)N2Cc2ccc(F)cc2)cc1 (stereo not drawn) | -5.7 | 38.2
Ic1ccccc1OCCOCCN1CCOCC1 | -1.4 | -7.5
COc1ccccc1C(=O)Nc1ccc(N2CCCC2)cc1 | 0.1 | 61.0*
CN(Cc1ccccc1)c1cc2c(c3c1ccn3C)C1CCC2O1 (stereo not drawn) | -3.5 | 71.8*
Oc1ccccc1C1Oc2ccccc2C2CC(c3cccs3)=NN21 (stereo not drawn) | -0.5 | 51.0*
Cc1cc(C)c(N2C(=O)NC(=O)/C(=C\c3ccc([N+](=O)[O-])o3)C2=O)c(C)c1 | -12.2 | 60.0*
Cc1ccc(-c2csc(=Nc3ccccc3)n2CCCO)cc1 | -3.2 | 53.0*
O=C(NC(c1ccccc1Cl)c1ccc2cccnc2c1O)c1ccccc1 (stereo not drawn) | 4.4 | 73.0*
Nc1ccc(Nc2ccccc2)c(Cl)c1 | -7.3 | 48.5
Cc1ccc(C2(O)NC(S)=C(C#N)C(c3ccc(F)cc3)C2[n+]2ccccc2)cc1 (stereo not drawn) | 0.5 | 82.0*
CN1CCN(c2nc(-c3ccccc3)ncc2C(=O)N2CCCCC2)CC1 | -2.3 | 6.1
Cc1ccc(Cc2c(C)nc3c(C(=O)NC4CCCC4)c[nH]n3c2=O)cc1 | 6.5 | 75.0*
CC1CCCC(C)N1CC(O)COc1ccc(C23CC4CC(CC(C4)C2)C3)cc1 (stereo not drawn) | -0.4 | 100.3*
O=[N+]([O-])c1ccc(Cc2ccncc2)cc1 | -5.5 | -1.4
Cc1ccc(N2CCN(C(=O)c3cccc4[nH]cc(CN5CCCC5)c34)CC2)cc1 | -4.1 | 78.2*
CC(C)c1ccc(C(=O)NCc2ccncc2)cc1 | -1.9 | 1.7
CC(C)OCCCNC(=O)C1(C)CCC(=O)N1Cc1ccc2c(c1)OCO2 (stereo not drawn) | -1.3 | 0.6
SMILES | Pf apPOL inh | mHTT-CaM PPI inh
O=C(O)c1cn(-c2cccc(C(F)(F)F)c2)nn1 | -3.1 | -1.6
CCn1cnnc1C1CCN(C(=O)c2ccnn2CC)CC1 | -3.1 | -4.7
Cc1ccccc1-c1cc2c(c3c1ccn3C)C1CCC2C1 (stereo not drawn) | -6.1 | 20.0
COc1ccc(OC)c(NC(=Nc2nc(C)cc(C)n2)NC(=O)c2ccccc2)c1 | 13.0 | -4.0
Cc1cccc(-c2cc(O)cc3sc(=O)oc23)c1 | 5.1 | 91.0*
COc1cc([N+](=O)[O-])ccc1NC(N)=Nc1nc(C)cc(C)n1 | 0.6 | -0.1
O=C(CSc1nc2c(c(=O)n1-c1ccc(F)cc1)SCC2)Nc1nc2ccccc2s1 | 5.4 | -2.0
CC1=NN(c2ccc(F)cc2)C(=O)/C1=C/c1ccc(N(C)C)cc1 | -2.4 | 10.0
COC(=O)c1cc(Br)cc2ccccc12 | 63.5* | -124.0
COc1ccc(/C(N)=N/OC(=O)COc2ccc(C)cc2Br)cc1OC | -0.2 | i
COc1cc(OC)c2ccc(=O)oc2c1C(CC(=O)N1CCN(c2ccccc2)CC1)c1ccc2c(c1)OCO2 (stereo not drawn) | -4.5 | 69.7*
Cc1ccc2[nH]cc(CCNC(=O)C3CCN(c4ccc(N5CCCCC5)nn4)CC3)c2c1 | -6.8 | 77.8*
Cc1ccc(Nc2nc(-c3ccc([N+](=O)[O-])cc3)cs2)cc1C | -1.3 | 75.2*
Cn1ccc2c(-c3ccc(F)cc3)cc3c(c21)C1CCC3O1 (stereo not drawn) | -7.8 | 23.0
CCn1c(C2CCN(C(=O)C3CC3)C2)nc2cccnc21 (stereo not drawn) | -2.3 | -5.0
CCOc1ccc(C(Nc2ccccn2)c2ccc3ccc(C)nc3c2O)cc1C (stereo not drawn) | 25.1 | 75.0*
O=C(NCc1ccc2c(c1)OCO2)C(=O)N1CCC(Cc2ccccc2)CC1 | -64.2 | -12.3
COc1ccc(/C=C2\C=C(c3ccccc3)N(c3ccc(O)cc3)C2=O)cc1 | 1.6 | 59.0*
COc1cc(-c2nc3cc(C)ccc3o2)cc(OC)c1OC | -11.1 | 8.6

Source: PubChem BioAssay
